Assay [1] can be described thus: UKN5_HCS_SBAD2_cell_viability: Viability Assessment in the University of Konstanz (UKN) Leist Lab Neurite Outgrowth Assay in human iPSC-derived immature Dorsal Root Ganglia Neurons (UKN5) (AID 2284056). In a few lines:
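iPSC-derived immature peripheral neurons (SBAD2) seeded on Matrigel with CHIR99021, SU5402 and DAPT, dosed 1 h later for 24 h. Viability from Hoechst H-33342 and calcein-AM live staining, high-content imaging; bidirectional fit versus DMSO.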

A short description of assay [2]: UKN5_HCS_SBAD2_neurite_outgrowth: University of Konstanz (UKN) Leist Lab Neurite Outgrowth Assay in human iPSC-derived immature Dorsal Root Ganglia Neurons (UKN5) (AID 2284070). Particulars: actives raise or lower the signal. An outline of the steps: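 Neurite area from calcein-AM high-content images after 24 h exposure (staining included), with H-33342 for viability, fitted both directions against DMSO. Cells: thawed immature SBAD2 peripheral neurons, 100.000 cells/cm2, with CHIR99021, SU5402, DAPT; dosing 1 h after seeding.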

Assay [3] is described as follows: UKN4_HCS_LUHMES_neurite_outgrowth: University of Konstanz (UKN) Leist Lab Neurite Outgrowth Assay in human LUHMES cells (UKN4) (AID 2284206). Particulars: actives raise or lower the signal. In a few lines:
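After 24 h compound treatment beginning shortly after replating of 2-day-differentiated LUHMES cells, calcein-AM and H-33342 live staining allowed high-content imaging of neurite area and viability. Fitted bidirectionally against DMSO.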

Assay [4] is described as follows: IUF_NPC1a_proliferation_area_72hr: Leibniz Research Institute for Environmental Medicine (IUF) 72-hour Neural Progenitor Cell Proliferation Area Assay (NPC1a) (AID 2284208). An outline of the steps: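 Read-out: increase in sphere area over 72 h by automated phase-contrast imaging, fitted in positive direction versus DMSO baseline. One hNPC sphere (0.25-0.35 mm) per well in EGF/FGF medium; growth-factor withdrawal served as positive control.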

Assay [5] in a line: IUF_NPC1_viability_72hr: Viability Assessment at 72 hours in the Leibniz Research Institute for Environmental Medicine (IUF) Neural Progenitor Cell Proliferation Assay (NPC1) (AID 2284209). An outline of the steps:
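Viability was measured by resazurin-to-resorufin fluorescence (alamar blue) after 72 h of continuous exposure without compound renewal. Each well held one hNPC sphere (gestational week 16-19 fetal cortex, 0.25-0.35 mm) cultured in EGF/FGF proliferation medium at 37C and pH 7.2-7.6.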

Assay [6] is described as follows: UKN4_HCS_LUHMES_cell_viability: Viability Assessment in the University of Konstanz (UKN) Leist Lab Neurite Outgrowth Assay in human LUHMES cells (UKN4) (AID 2284232). In a few lines:
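Viability was read by high-content imaging of calcein-AM/H-33342-stained cells after 24 h toxicant exposure, staining included. Cells: human LUHMES on day 2 of dopaminergic differentiation, dosed shortly after attachment; DMSO baseline, bidirectional curve fitting.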

Assay [7] in a line: UKN2_HCS_IMR90_cell_viability: Viability Assessment in the University of Konstanz (UKN) Leist Lab Neural Crest Cell Migration Assay in human induced IMR90 Pluripotent Stem Cells (UKN2) (AID 2284233).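 Further: cells exposed to compound for 24 h after a 24 h migration phase.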 In a few lines:
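After calcein-AM/Hoechst staining, viability is quantified by high-content fluorescence imaging, relative to DMSO, in iPSC (IMR90)-derived neural crest cells. Exposure lasts 24 h, starting after a 24 h migration period on PLO/laminin/fibronectin coating.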

A short description of assay [8]: IUF_NPC2c_oligodendrocyte_migration_120hr: Leibniz Research Institute for Environmental Medicine (IUF) 120-hour Neural Progenitor Cell Migration Assay for Oligodendrocyte Migration (NPC2c) (AID 2284297).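 Further: O4-positive oligodendrocyte migration distance divided by radial glia migration distance.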 An outline of the steps:
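Human fetal cortex-derived neural progenitor spheres (0.3 mm) were plated on poly-D-lysine/laminin in N2 differentiation medium and exposed to 7 concentrations for 120 h, with half-medium renewal at day 3. Oligodendrocyte migration distance was normalized to radial glia migration, relative to DMSO.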

Assay [9] can be described thus: IUF_NPC2a_radial_glia_migration_120hr: Leibniz Research Institute for Environmental Medicine (IUF) 120-hour Neural Progenitor Cell Migration Assay for Radial Glia Migration (NPC2a) (AID 2284298). In a few lines:
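Single 0.3 mm primary human fetal-cortex (GW 16-19) NPC spheres were plated on poly-D-lysine/laminin in N2 differentiation medium and exposed from day 0 for 120 h, half-medium refreshed day 3. Migration distance came from Hoechst nuclei-density imaging, relative to DMSO.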

Assay [10] in a line: IUF_NPC2b_neuronal_migration_120hr: Leibniz Research Institute for Environmental Medicine (IUF) 120-hour Neural Progenitor Cell Migration Assay for Neuron Migration (NPC2b) (AID 2284300). In a few lines:
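Primary human fetal cortex neural progenitor spheres (0.3 mm) plated on poly-D-lysine/laminin in N2 differentiation medium, exposed 120 h with half-medium refresh at day 3. TUBB3-stained neuron distance from sphere core, normalized to radial glia migration, versus DMSO.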

Assay [11] is described as follows: IUF_NPC3_neuronal_differentiation_120hr: Leibniz Research Institute for Environmental Medicine (IUF) 120-hour Neuronal Differentiation Assay (NPC3) (AID 2284301). In a few lines: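 Value is percent TUBB3-positive neurons among Hoechst-stained nuclei in the migration area, scored by trained CNN after 120 h differentiation. Primary hNPC spheres on poly-D-lysine/laminin, N2 medium, continuous dosing from day 0, half-refeed day 3; DMSO reference.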

The nature of assay [12]: IUF_NPC4_neurite_length_120hr: Leibniz Research Institute for Environmental Medicine (IUF) 120-hour Neuronal Morphology Assay for Neurite Length (NPC4) (AID 2284302). In a few lines: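 Neurite length, the mean in um across TUBB3-stained neurons, is derived by skeletonization of high-content images after 120 h differentiation. Compound exposure, 7 concentrations plus solvent control, ran from plating of hNPC spheres on poly-D-lysine/laminin, with medium half-replaced on day 3.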

A short description of assay [13]: IUF_NPC5_oligodendrocyte_differentiation_120hr: Leibniz Research Institute for Environmental Medicine (IUF) 120-hour Oligodendrocyte Differentiation Assay (NPC5) (AID 2284304; active means hit-call score of the fitted dose curve at least 0.9, where 1 is the maximum;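 further: primary human fetal neural progenitor spheres plated to migrate and differentiate; share of O4-positive cells among Hoechst nuclei found by CNN image analysis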). An outline of the steps: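 Primary human fetal (GW 16-19) neural progenitor spheres (0.3 mm) plated on poly-D-lysine/laminin in N2 differentiation medium, exposed from day 0 for 120 h with half-medium refresh at day 3; O4-positive cells as percent of Hoechst nuclei, CNN-identified, versus DMSO.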

Assay [14] in a line: IUF_NPC4_neurite_area_120hr: Leibniz Research Institute for Environmental Medicine (IUF) 120-hour Neuronal Morphology Assay for Neurite Area (NPC4) (AID 2284305; active means hit-call score of the fitted dose curve at least 0.9, where 1 is the maximum). An outline of the steps:
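Neurite area (pixels, nuclei excluded) of TUBB3-positive neurons from hNPC spheres differentiating 5 days under continuous exposure at 37 C, 5% CO2. High-content imaging; loss of signal versus DMSO control across 7 concentrations.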

Assay [15] can be described thus: IUF_NPC2-5_cytotoxicity_72hr: Cytotoxicity Assessment at 72 hours in the Leibniz Research Institute for Environmental Medicine (IUF) Neural Progenitor Cell Migration and Differentiation Assay for Cytotoxicity (NPC2-5) (AID 2284306; active means hit-call score of the fitted dose curve at least 0.9, where 1 is the maximum;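 further: LDH release into supernatant measured by resorufin fluorescence marking membrane damage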). An outline of the steps:
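Membrane-integrity cytotoxicity at 72 h, read as LDH-driven resorufin fluorescence in supernatant. hNPC spheres from fetal cortex differentiate on coated plates in N2 medium, 37C, 5% CO2; seven serial compound concentrations plus solvent control (DMSO ≤0.1%).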

A short description of assay [16]: IUF_NPC2-5_cytotoxicity_120hr: Cytotoxicity Assessment at 120 hours in the Leibniz Research Institute for Environmental Medicine (IUF) Neural Progenitor Cell Migration and Differentiation Assay (NPC2-5) (AID 2284307; active means hit-call score of the fitted dose curve at least 0.9, where 1 is the maximum;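 further: LDH released into supernatant as membrane damage marker via resorufin fluorescence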). In a few lines:
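Human fetal neural progenitor spheres (0.3 mm, GW 16-19 cortex) were plated on poly-D-lysine/laminin in N2 differentiation medium and exposed for 120 h, with half-medium refresh at day 3. LDH release into supernatant was read by resorufin fluorescence.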

Assay [17] in a line: IUF_NPC2-5_cell_number_120hr: Cell Number Assessment at 120 hours in the Leibniz Research Institute for Environmental Medicine (IUF) Neural Progenitor Cell Migration and Differentiation Assay (NPC2-5) (AID 2284308).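 Further: count of Hoechst-stained nuclei in migration zone around plated human neural progenitor spheres.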 In a few lines:
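Primary human fetal neural progenitor spheres (GW 16-19, 0.3 mm) plated on poly-D-lysine/laminin in N2 differentiation medium, exposed from day 0 for 120 h with half-medium refresh at day 3; Hoechst-positive nuclei counted in migration area versus DMSO control.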

A short description of assay [18]: IUF_NPC2-5_viability_120hr: Viability Assessment at 120 hours in the Leibniz Research Institute for Environmental Medicine (IUF) Neural Progenitor Cell Migration and Differentiation Assay (NPC2-5) (AID 2284312). An outline of the steps:
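Alamar blue resorufin fluorescence read after 5 days of differentiation, with compound present from day 0 and replenished at day 3. Primary hNPC spheres on laminin-coated plates, 37C; seven concentrations plus solvent control, fitted against DMSO.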

Assay [19] can be described thus: IUF_NPC1_cytotoxicity_72hr: Cytotoxicity Assessment at 72 hours in the Leibniz Research Institute for Environmental Medicine (IUF) Neural Progenitor Cell Proliferation Assay (NPC1) (AID 2284332; active means hit-call score of the fitted dose curve at least 0.9, where 1 is the maximum;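 further: rising LDH signal means more cytotoxicity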). In a few lines: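 Cytotoxicity by LDH membrane-integrity assay on medium supernatants, fluorescence via resazurin reduction, after 3-day single exposure of primary hNPC spheres at 37C, pH 7.2-7.6 with growth factors. Fitted upward against baseline.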

The source of these data is PubChem BioAssay (EPA / NIEHS).

SMILES strings stand for the structures. Results filed as inconclusive are left out. Calls of active or inactive are those of the source. How the source made its calls, unless noted: active means hit-call score of the fitted dose curve at least 0.9, where 1 is the maximum; inactive means score below 0.9.

In general, AC50 refers to the concentration at which the activity in the assay is half-maximal.

`O=C1N[C@@H]2C(=C[C@H](O)[C@@H](O)[C@H]2O)c2cc3c(c(O)c21)OCO3`: the AC50 is 30.3 nM (active) in assay [1]; 32.7 nM (active) in assay [2]; 45.6 nM (active) in assay [3]; 23.7 nM (active) in [4]; 38.3 nM (active) in assay [5]; 256 nM (active) in [6]. Besides, the AC50 in assay [7] was 218 nM (active); in [9] it was 37 nM (active); in [11], 11.1 nM (active); in assay [12], 14.8 nM (active); in assay [13], 12.1 nM (active); in [14], 9.33 nM (active). The AC50 is 13.1 nM (active) in assay [16], 26.7 nM (active) in [17] and 24.2 nM (active) in assay [18]. For the same molecule, the molecule was classed as inactive in assay [8], in [10], in [15] and in [19].
